Measurements reported in PubChem BioAssay (NCI).
Compounds without any hit were thinned out: in the full panel of roughly 83,000, 20% have a hit.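 Plates (96-well) were seeded with cells, treated with compound at one concentration, and incubated for 48 hours before percent growth was determined.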 Calls of active or inactive are those of the source. How the source made its calls: active means growth percent below 10; inactive means the rest.

tested on: CAKI-1 renal; test: NCI-60 one-dose screen, 48 h (100 = growth as untreated, 0 = no growth, -100 = all killed); conditions: 10 µM unless noted

Structure (SMILES) | growth
C=C(Cl)COC(=O)C(C)(C)O | 94.6% (inactive)
O=C1Nc2ccccc2SC1C1SC(=S)N(Cc2ccccc2)C1=O (stereo not given) | 78.2% (inactive)
COc1ccc(OC)c(Nc2nc3nonc3nc2Nc2cc(OC)ccc2OC)c1 | 53% (inactive)
COc1cc2oc(-c3cccc(C(=O)Nc4ccc(C)cc4)c3)cc(=O)c2c(OC)c1OC | 2.16% (active)
O=C1c2ccccc2C2(c3ccc(O)cc3)c3ccccc3Oc3cccc1c32 (stereo not given) | 45.9% (inactive)
COc1ccc(-c2cc(-c3cc(OC)ccc3OC)[nH]c(=O)c2C#N)cc1 | 63% (inactive)
N[C@@H]1CCC[C@H]1NCCCCN1C(=O)c2cccc3cccc(c23)C1=O | 81.3% (inactive)
NC(=S)N/N=C/C(=O)O | 88.5% (inactive)
COC1=CC(c2ccc[nH]2)=N/C1=C\c1[nH]c(C)c(C(=O)OCCn2cc(CCC[C@@H]3Cc4cc(O)ccc4C4CC[C@]5(C)[C@@H](O)CC[C@H]5C43)nn2)c1C (stereo not given in full) | 46.4% (inactive)
O=C1CSC(c2ccccc2)N1c1ccccc1 (stereo not given) | 102% (inactive)
O=C1NCC(=O)N(Cc2ccco2)[C@H]1Cc1ccccc1 | 97.4% (inactive)
O=C(Nc1cccc2[nH]c(C(F)(F)F)nc12)c1cc(Cl)ccc1Cl | 31.3% (inactive)
CCNCCNc1cc(-c2ccc(C(F)(F)F)cc2)c(C#N)c2nc3cc(Cl)c(Cl)cc3n12 | -91.5% (active)
COc1cc(NC(=O)c2cccc(-c3cc(=O)c4c(O)c(OC)c(OC)cc4o3)c2)cc(OC)c1OC | 62.5% (inactive)
Cc1cc(C(c2ccccc2)c2ccccc2)ccc1NS(=O)(=O)c1ccccc1 | 89.3% (inactive)
COc1ccc(-c2nc3sc4c(c3c(=O)[nH]2)CCCC4)c2ccccc12 | 9.7% (active)
COc1ccc(OC)c(Nc2nc3nonc3nc2Nc2cccc(Br)c2)c1 | 0.162% (active)
O=C(O)CC1Sc2ccccc2NC1=O (stereo not given) | 72.8% (inactive)
O=C(c1ccccc1)c1ccc(Cl)c([N+](=O)[O-])c1 | -2.29% (active)
Nc1c(C(=O)Nc2ccccc2)sc2nc3c(cc12)CCCCCC3 | 42% (inactive)
O=C1CSC(c2ccccc2O)N1c1nnc(Cn2cnnc2)o1 (stereo not given) | 71.3% (inactive)
Clc1ccc2[nH]c3c(NCCCN4CCOCC4)ncnc3c2c1 | 75.9% (inactive)
CN(C)c1ccc(/C=C/c2c(F)cccc2F)cc1 | 94.6% (inactive)
COC(=O)CCCNC(=O)C(=O)c1c(O)c(O)c(C(C)C)c2cc(C)c(-c3c(C)cc4c(C(C)C)c(O)c(O)c(C(=O)C(=O)NCCCC(=O)OC)c4c3O)c(O)c12 | 32.7% (inactive)
CCOc1cccnc1/C=N/NC(N)=S | 29% (inactive)
COc1ccc(/C(C)=N/NS(=O)(=O)c2ccc(C)cc2)cc1OC | 90.4% (inactive)
COc1cc(NC(=O)c2cc(O)c(CC=C(C)C)c(O)c2)cc2c1O[C@]1(C)CC[C@@H](O)C(C)(C)[C@H]1C2 | 19.6% (inactive)
CCCCNC(=O)NS(=O)(=O)c1ccc(N2N=C(c3ccc(C)cc3C)CC2c2ccc(N(C)C)cc2)cc1 (stereo not given) | 63% (inactive)
N#Cc1c(-c2ccc(C(F)(F)F)cc2)cc(N2CC(O)C2)n2c1nc1ccccc12 | 72.1% (inactive)

tested on: A498 renal; test: as above; conditions: 10 µM unless noted

Structure (SMILES) | growth
COc1cc(NC(=O)c2cccc(-c3cc(=O)c4c(OC)c(OC)c(OC)cc4o3)c2)cc(OC)c1OC | 57.4% (inactive)
COc1ccc(NC(=O)c2cccc(-c3cc(=O)c4c(O)c(OC)c(OC)cc4o3)c2)cc1 | 83.8% (inactive)
O=C1NN(C(=O)c2ccc(O)cc2)C(c2ccccc2)=N/C1=C\c1cn(-c2ccccc2)nc1-c1ccccc1 | 88.8% (inactive)
CO[C@H]1/C=C/O[C@@]2(C)Oc3c(C)c(O)c4c(c3C2=O)C(=O)C(/C=N/N(c2ccccc2)c2ccccc2)=C(NC(=O)/C(C)=C\C=C\[C@H](C)[C@H](O)[C@@H](C)[C@@H](O)[C@@H](C)[C@H](OC(C)=O)[C@@H]1C)C4=O | -5.29% (active)
C[C@@H]1C(=O)N(C[C@H](Cc2ccccc2)N(Cc2ccccc2)Cc2ccccc2)[C@]1(Cc1ccccc1)C(=O)OC(C)(C)C | 8.49% (active)
COc1cc(/C=C/C(=O)c2cccc(-n3cc(-c4ccc(Cl)cc4)[nH]c3=O)c2)cc(OC)c1OC | 110% (inactive)
COc1cc(-c2ccc(N=Nc3c(O)c(C(=O)Nc4ccccc4OC)cc4ccccc34)c(OC)c2)ccc1N=Nc1c(O)c(C(=O)Nc2ccccc2OC)cc2ccccc12 | 78% (inactive)
CC/C=C/[C@@H]1C=C[C@@H]2CCC[C@H]2[C@@H]1CC[C@H](O)[C@H](C)N | 82.1% (inactive)
COc1ccc(C(=O)/C=C/c2cc3c(c(OC)c2)OCC(=O)N3)cc1 | 94.3% (inactive)
Nc1nc(N)c(-c2ccc(Cl)cc2)c(/C=C/c2ccc([N+](=O)[O-])cc2)n1 | -3.32% (active)
C=C(Cl)COC(=O)C(C)(C)O | 94.1% (inactive)
O=C1Nc2ccccc2SC1C1SC(=S)N(Cc2ccccc2)C1=O (stereo not given) | 109% (inactive)
COc1ccc(OC)c(Nc2nc3nonc3nc2Nc2cc(OC)ccc2OC)c1 | 60.7% (inactive)
COc1cc2oc(-c3cccc(C(=O)Nc4ccc(C)cc4)c3)cc(=O)c2c(OC)c1OC | 6.03% (active)
O=C1c2ccccc2C2(c3ccc(O)cc3)c3ccccc3Oc3cccc1c32 (stereo not given) | 47.1% (inactive)
COc1ccc(-c2cc(-c3cc(OC)ccc3OC)[nH]c(=O)c2C#N)cc1 | -1.35% (active)
N[C@@H]1CCC[C@H]1NCCCCN1C(=O)c2cccc3cccc(c23)C1=O | 34.8% (inactive)
NC(=S)N/N=C/C(=O)O | 80.3% (inactive)

Structure (SMILES) | growth
COC1=CC(c2ccc[nH]2)=N/C1=C\c1[nH]c(C)c(C(=O)OCCn2cc(CCC[C@@H]3Cc4cc(O)ccc4C4CC[C@]5(C)[C@@H](O)CC[C@H]5C43)nn2)c1C (stereo not given in full) | 49.6% (inactive)
O=C1CSC(c2ccccc2)N1c1ccccc1 (stereo not given) | 61.7% (inactive)
O=C1NCC(=O)N(Cc2ccco2)[C@H]1Cc1ccccc1 | 52.9% (inactive)
CCNCCNc1cc(-c2ccc(C(F)(F)F)cc2)c(C#N)c2nc3cc(Cl)c(Cl)cc3n12 | -40.5% (active)
COc1cc(NC(=O)c2cccc(-c3cc(=O)c4c(O)c(OC)c(OC)cc4o3)c2)cc(OC)c1OC | 80.1% (inactive)
Cc1cc(C(c2ccccc2)c2ccccc2)ccc1NS(=O)(=O)c1ccccc1 | 102% (inactive)
COc1ccc(-c2nc3sc4c(c3c(=O)[nH]2)CCCC4)c2ccccc12 | -24.4% (active)
COc1ccc(OC)c(Nc2nc3nonc3nc2Nc2cccc(Br)c2)c1 | -39.9% (active)
O=C(O)CC1Sc2ccccc2NC1=O (stereo not given) | 124% (inactive)
O=C(c1ccccc1)c1ccc(Cl)c([N+](=O)[O-])c1 | 57.1% (inactive)
O=C1CSC(c2ccccc2O)N1c1nnc(Cn2cnnc2)o1 (stereo not given) | 106% (inactive)
Clc1ccc2[nH]c3c(NCCCN4CCOCC4)ncnc3c2c1 | 58.4% (inactive)
CN(C)c1ccc(/C=C/c2c(F)cccc2F)cc1 | 77.2% (inactive)
COC(=O)CCCNC(=O)C(=O)c1c(O)c(O)c(C(C)C)c2cc(C)c(-c3c(C)cc4c(C(C)C)c(O)c(O)c(C(=O)C(=O)NCCCC(=O)OC)c4c3O)c(O)c12 | -7.28% (active)
CCOc1cccnc1/C=N/NC(N)=S | 3.97% (active)
COc1cc(NC(=O)c2cc(O)c(CC=C(C)C)c(O)c2)cc2c1O[C@]1(C)CC[C@@H](O)C(C)(C)[C@H]1C2 | -2.7% (active)
CCCCNC(=O)NS(=O)(=O)c1ccc(N2N=C(c3ccc(C)cc3C)CC2c2ccc(N(C)C)cc2)cc1 (stereo not given) | 62.6% (inactive)
N#Cc1c(-c2ccc(C(F)(F)F)cc2)cc(N2CC(O)C2)n2c1nc1ccccc12 | -4.38% (active)
